Source: publication PMC5540273 (PLoS ONE, 2017)

What follows are compounds tested on EPHA1. Conditions: concentration: 1 μM, replicates: in singlicate; n = 1.
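Also: KINOMEscan kinase panel screen.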

Row | Structure (SMILES) | %Inh [%]
1 | Cc1ccc(C(=O)N2CC[C@@H](O)C2)cc1-n1c(C)cc(OCc2ccc(F)cc2F)c(Br)c1=O | 78
2 | CC(=O)Nc1nc2cnc(Nc3cc(NC(=O)c4cccc(C5(C#N)CC5)c4Cl)ccc3C)nc2s1 | 70
3 | COc1cc(Nc2nccc(N3CCC(NC(=O)c4cc5ccccc5s4)C3)n2)cc(OC)c1OC (centres unmarked) [GSK1379760] | 3
4 | Cc1ccc(C(=O)Nc2ccc(Nc3ccnc4cc(-c5nccs5)ccc34)cc2O)cc1.Cl [GW494702] | 8
5 | Cc1ccc(C)c(NC(=O)NC2CCN(c3ccnc(Nc4ccc(F)cc4)n3)C2)c1 (centres unmarked) [GSK1379720] | 18
6 | CN(C)S(=O)(=O)c1cc(-c2ccc3nccc(-c4cccc(S(N)(=O)=O)c4)c3c2)cnc1N [GSK1669921] | 10
7 | COc1cccc(NC(=O)NC2CCN(c3ccnc(Nc4cc(OC)c(OC)c(OC)c4)n3)C2)c1 (centres unmarked) [GSK1379763] | 6
8 | Fc1ccc(-c2ncn(C3CCNCC3)c2-c2ccnc(Oc3ccc(-c4ccccc4)cc3)n2)cc1 [SB-245391] | 19
9 | Cn1cc(-c2[nH]c3cc(NC(=O)[C@H](N)C4CCCCC4)cc4c3c2C=NNC4=O)cn1 | 25
10 | Cl.Cl.NCC(NCc1ccc(-c2ccnc3[nH]ccc23)s1)c1ccccc1 (centres unmarked) [GSK1321565] | 24

The compounds below were run on EPHA2. Conditions: concentration: 1 μM, replicates: in singlicate; n = 1.

Row | Structure (SMILES) | %Inh [%]
11 | COc1cc2c(cc1OCCN1CCNCC1)ncc1c3ccc(C#N)cc3[nH]c21 | 3
12 | CN(c1ccc(NC(=O)Nc2cc(C(F)(F)F)ccc2F)cc1)c1ccnc(Nc2ccc(S(N)(=O)=O)cc2)n1 [GW809893] | 96.1
13 | COc1ccc(Nc2nccc(N3CCC(NC(=O)Nc4cccc(OC)c4)C3)n2)cc1 (centres unmarked) [GSK1379742] | 0
14 | COc1cccc(-c2ccc3c(NC(=O)C4CC4)n[nH]c3n2)c1 [SB-710903] | 0
15 | CNC(=O)c1ccccc1Nc1nc(Nc2ccc(N3CCOCC3)cc2)ncc1Cl.Cl [GSK1576028] | 53
16 | O=C(NC1CCN(c2ccnc(Nc3ccc(F)cc3)n2)C1)c1cc2ccccc2s1 (centres unmarked) [GSK1379716] | 17
17 | O=C(Nc1cccc(Oc2ccc3nc(NC(=O)C4CC4)cn3n2)c1)c1ccccc1C(F)(F)F | 29
18 | Cl.c1ccc(-c2ccc3c(Nc4ccc5[nH]ncc5c4)ccnc3c2)nc1 [GW440137] | 0
19 | Cl.Cl.NCC(NC(=O)c1cc(-c2ccccc2)c(-c2ccnc3[nH]ccc23)s1)c1ccccc1 (centres unmarked) [GSK1321561] | 21
20 | C[C@@H](Oc1cc(-n2cnc3cc(-c4ccnc(NCCS(C)(=O)=O)c4)ccc32)sc1C(N)=O)c1ccccc1Cl [GSK907232] | 16
21 | O=C(Nc1cccc(-c2nn3ccccc3c2-c2ccnc(Nc3cccc(F)c3)n2)c1)c1c(F)ccc(F)c1Cl [GSK357952] | 0
22 | Cc1occc1-c1ncc(OC[C@@H](N)Cc2c[nH]c3ccccc23)cc1-c1ccc2[nH]nc(C)c2c1.O=C(O)C(F)(F)F [GSK682037] | 9
23 | CCc1ccc(-c2ccc3c(c2)-c2c(cnn2C)S(=O)(=O)N3C)cc1 | 0
24 | O=c1[nH]cc(-c2ccc(N3CCOCC3)cc2)c2sc(-c3cn[nH]c3)cc12 [GSK2276055] | 0
25 | Cc1cccc(NC(=O)Nc2ccc(Oc3ncnc4ccn(C)c34)cc2)c1 | 0
26 | CC(C)(C)c1ccc2nccc(Nc3cccc(O)c3)c2c1 [GW856795] | 18
27 | COc1cc(Nc2nccc(-c3c(-c4cccc(NC(=O)c5c(F)cccc5F)c4)nn4ccccc34)n2)cc(OC)c1OC [GSK323521] | 16
28 | CCn1c(-c2nonc2N)nc2c(C#CC(C)(C)O)ncc(OCCCCN)c21.O=C(O)C(F)(F)F.O=C(O)C(F)(F)F [GSK507274] | 43
29 | O=C(Nc1cccc(-c2nn3ncccc3c2-c2ccnc(Nc3ccccc3)n2)c1)c1c(F)cccc1F [GSK198271] | 10

Row | Structure (SMILES) | %Inh [%]
30 | Cn1cc(-c2ccc3c(c2)CCN3C(=O)Cc2cccc(Cl)c2)c2c(N)ncnc21 [GSK2606590] | 10
31 | CN1CCN(Cc2cccc(-c3ccc4c(Nc5ccc(Oc6ccccc6)cc5)ccnc4c3)c2)CC1 [GW578342] | 4
32 | Oc1cc(Nc2ccnc3cc(I)ccc23)ccc1F [GW552771] | 34
33 | CCCCc1nn2ncccc2c1-c1ccnc(Nc2ccc(N3CCN(C)CC3)cc2)n1 [GW684941] | 42
34 | O=C(Nc1n[nH]c2cc(-c3ccoc3)ccc12)C1CC1 [SB-738481] | 0
35 | COc1cccc(C2=C(Nc3ccc(Cl)c(C(=O)O)c3)C(=O)NC2=O)c1 [SB-390769] | 10
36 | CCS(=O)(=O)c1ccc(OC)c(Nc2nccc(-c3c(-c4cccc(NC(=O)c5c(F)cccc5F)c4)nn4ncccc34)n2)c1 [GSK326180] | 0
37 | Nc1ncc(-c2cccnc2)c2scc(-c3ccc4c(c3)CCN4C(=O)Cc3ccccc3)c12 [GSK683281] | 8
38 | Cc1ccc(C(=O)N2CC[C@@H](O)C2)cc1-n1c(C)cc(OCc2ccc(F)cc2F)c(Br)c1=O | 76
39 | CC(=O)Nc1nc2cnc(Nc3cc(NC(=O)c4cccc(C5(C#N)CC5)c4Cl)ccc3C)nc2s1 | 79
40 | COc1cc(Nc2nccc(N3CCC(NC(=O)c4cc5ccccc5s4)C3)n2)cc(OC)c1OC (centres unmarked) [GSK1379760] | 9
41 | Cc1ccc(C(=O)Nc2ccc(Nc3ccnc4cc(-c5nccs5)ccc34)cc2O)cc1.Cl [GW494702] | 15
42 | Cc1ccc(C)c(NC(=O)NC2CCN(c3ccnc(Nc4ccc(F)cc4)n3)C2)c1 (centres unmarked) [GSK1379720] | 0
43 | CN(C)S(=O)(=O)c1cc(-c2ccc3nccc(-c4cccc(S(N)(=O)=O)c4)c3c2)cnc1N [GSK1669921] | 9
44 | COc1cccc(NC(=O)NC2CCN(c3ccnc(Nc4cc(OC)c(OC)c(OC)c4)n3)C2)c1 (centres unmarked) [GSK1379763] | 0
45 | Fc1ccc(-c2ncn(C3CCNCC3)c2-c2ccnc(Oc3ccc(-c4ccccc4)cc3)n2)cc1 [SB-245391] | 0
46 | Cn1cc(-c2[nH]c3cc(NC(=O)[C@H](N)C4CCCCC4)cc4c3c2C=NNC4=O)cn1 | 1
47 | Cl.Cl.NCC(NCc1ccc(-c2ccnc3[nH]ccc23)s1)c1ccccc1 (centres unmarked) [GSK1321565] | 0
